Measured values published in ChEMBL document CHEMBL3988442, “University of Dundee, Small-Polar-MMV Screening Library” (2021).
About 440 (0.52%) of roughly 85,000 compounds showed an effect of 50% or more. For the sample, strong results were picked, then their nearest neighbours and some compounds at random.

Assay: In vitro enzyme assay to detect hydrolysis of chlorophenol red-beta-D-[…] directly proportional to the number of Toxoplasma stably expressing beta-galactosidase
Assay type: functional, organism-based, Toxoplasma gondii
Design: scale not given: in the data most compounds retested in dose-response had high values

Compound	Percent Effect (50 µM)	Percent Effect (10 µM)
O[C@@H]1CN(Cc2ccccc2)C[C@@H]1O	8.775%	
O=C(CCNC(=O)c1ccoc1)NCc1ccccc1F		-6.438%
NCCCc1nc(-c2ccncc2)cs1	-3.15%	
OC[C@H]1CCCN1c1nccc(-c2cncnc2C2CCCCC2)n1		29.63%
CCS(=O)(=O)N(CCc1cccs1)CC(=O)NC	65.25%	
CNC(=O)CCSc1ccc2c(c1)OCCO2	0.7135%	
O=C(COc1cccc(Cl)c1)N1CCOCC1c1ncon1 (stereo not given)		37.28%
Cc1ccc([C@]2(O)CC[C@H]3CN(Cc4cccc(Cl)c4Cl)C[C@H]32)nc1.O=C(O)CC(O)(CC(=O)O)C(=O)O		51.44%
CC(C)COC1CCN(S(=O)(=O)Cc2cccc(F)c2)CC1		8.24%
O=C1c2ccc(F)cc2C(=O)N1Cc1nnsc1Cl	52.75%	
CC(C)n1cc(S(=O)(=O)N2CCSCC2)cn1		32.53%
N#Cc1cccc(CS(=O)(=O)NC(Cc2ccccc2)C(N)=O)c1 (stereo not given)		-7.673%
O=C(CN1CCCC1c1noc(C2CC2)n1)NCCc1ccsc1 (stereo not given)		19.94%
COC(=O)c1ccc2c(-c3ccnc(NCCO)n3)c[nH]c2c1		29.45%
CCc1nc(NCCCn2cccn2)c2c(n1)c(C)nn2C		7.651%
NCc1ccccc1OC(F)(F)F	14.39%	
CN(CC1CCOCC1)C(=O)c1ccc(CN)cc1	0.3864%	
CCOCCN1CCN(CC(C)O)CC1 (stereo not given)	-13.93%	

Compound	Percent Effect (50 µM)	Percent Effect (10 µM)
O=C(NC1CCNC1)C1CCC1 (stereo not given)	7.426%	
CSCC(CCO)NC(=O)Nc1cccc(F)c1 (stereo not given)	-3.551%	
CC(C)CC(C)(N)CO (stereo not given)	-4.909%	
C1CC(C2CCOC2)CCN1 (stereo not given)	0.8119%	
NCCN1CCC(C(N)=O)CC1	44.2%	
CC(O)CN1CCN(C(=O)CN(C)C2CC2)CC1 (stereo not given)	3.925%	
CCc1nnc(Nc2cc(C)nc(C3CCN(c4ccncn4)C3)n2)s1 (stereo not given)		84.37%
Cc1n[nH]/c(=N\C(=O)c2csc(NC3CC3)n2)s1	37.81%	
OC1(Cc2ccccc2F)CCNCC1	-5.436%	
COCCN(Cc1cccs1)C(=O)CC1CCNC1 (stereo not given)	11.69%	
CCc1noc(CC)c1CNC(=O)Nc1ncnn1C	67.97%	
Cc1[nH]c2ccccc2c1-c1ccnc(N[C@@H](CO)C(C)C)n1		48.14%
CC(C#N)CSc1ccccc1NCC(=O)NC1CCCCC1 (stereo not given)		-5.31%
N#Cc1c(Cl)nsc1NCC1(c2ccccc2)CCC1		79.2%
O=C(Nc1cccnc1)NC1CCN(c2ccccc2OC(F)F)C1 (stereo not given)		-3.215%
N#Cc1ccc(N2CCCC2C(=O)NC2CC2)cn1 (stereo not given)	0.7704%	
CCOC(=O)C1(C(C)C)CCN(C(=O)c2cn[nH]c2)C1 (stereo not given)	-4.733%	
